Laboratory results taken from PubChem BioAssay (NCATS).
Records with an inconclusive call do not appear. Entries that show only a call come without a potency. Calls of active or inactive are those of the source. Calls follow the shape of the dose curve; as a rule, active = well fitted cell-killing curve with a large enough effect; inconclusive = small, poorly fitted or top-dose-only effect; inactive = flat fitted curve, though single readings scatter.

Assay: qHTS of pediatric cancer cell lines to identify multiple opportunities for drug repurposing: Primary screen for DAOY cells (AID 1347090); also: nearly all actives have a fitted effect of over 55% in size
Conditions: DAOY medulloblastoma viability, CellTiter-Glo luminescence, 48 h; series mostly up to 46 µM
Text: Drug repurposing or repositioning has been offered as a strategy for drug development in oncology programs. This approach has special potential for childhood cancers and other rare or orphan diseases, where the expected return on new drug development has been a disincentive to pharmaceuticals.
In this project we exploit the poly-pharmacology of drugs to discover new indications via phenotypic screening of a panel of 19 well-characterized cell lines derived from solid tumors seen in children and adolescents. The goal is to identify approved drugs with previously unrecognized anticancer properties that has the potential to reveal new mechanisms and biological processes involved in carcinogenesis or drug resistance. We employed a titration-based paradigm (quantitative high-throughput screening or qHTS), where all compounds were tested at multiple concentrations for their effect on cell viability. Concentration-response curves (CRCs) were derived directly from the primary screen, and both potency and efficacy values were used to identify compounds with robust bioactivity profiles. We screened the NIH Chemical Genomics Center (NCGC) Pharmaceutical Collection (NPC) and Mechanism Interrogation Plate (MIPE) small molecule collections of approved and investigational compounds against these cell lines; and measured metabolically active cells after 48 hours of compound treatment as a proxy for cell viability.
Assay Submitter: Nathalia J. Martinez, National Center for Advancing Translational Sciences, National Institutes of Health, Rockville, MD, USA; email: natalia.martinez@nih.gov
[1] Shen, M et al. Quantitative high-throughput phenotypic screening of pediatric cancer cell lines identifies multiple opportunities for drug repurposing. Oncotarget 2017 Dec 19;9(4):4758-4772. PMID 29435139.
The cells were obtained from University of North Carolina (UNC), Pediatric Preclinical Testing Program (PPT), and Coriell Institute (CI).
qHTS cell viability assay:
Cells were assayed in growth media at a density of 500-1,000 cells/well. Five microliters of cells were dispensed into 1,536-well, white, solid-bottom, TC-treated plates (Greiner Bio One) using a multidrop dispenser and incubated at 37 degrees C, 5% CO2, under a humidified atmosphere for 5 hours. Twenty-three nanoliters of compounds and controls (neutral control DMSO or positive control bortezomib at final concentration of 2.3 µM) were subsequently transferred by Kalypsys pintool. For primary screens, the MIPE collection was tested at 11-point dilutions (final concentrations range from 0.78 nM to 46 µM) and the NPC collection at 8-point dilutions (final concentrations range from 0.59 nM to 46 µM). Compounds tested in follow-up screens were assayed at 11-point dilutions. Cells were incubated for 48 hours, followed by addition of 3 uL of CellTiter-Glo (Promega). After a 15 min incubation at room temperature, samples were analyzed for luminescence intensity using a ViewLux High-throughput CCD imager equipped with clear filters.
Potency is read from the fitted curve at half-maximal effect.

Row | SMILES | Potency
1 | Nc1[nH]nc2nnc(-c3c(-c4ccccc4)nn4ccccc34)cc12 | 2.96 µM (active)
2 | CC1(C)OC2CC3C4CC(F)C5=CC(=O)C=CC5(C)C4C(O)CC3(C)[C@]2(C(=O)CO)O1 (stereo not given in full) | inactive
3 | C[C@]12CCC3=C4CCC(=O)C=C4CC[C@@H]3[C@H]1CC[C@@]2(O)CC#N | inactive
4 | CC1CCN(c2cc(N3CCN(C)CC3)ccc2NC(=O)c2cc(C#N)c[nH]2)CC1 | inactive
5 | CCCCCCCCCCCCCC(=O)N[C@H](CO)[C@H](O)c1ccc([N+](=O)[O-])cc1 | inactive
6 | CC1(COc2ccc3c(c2)ncn3-c2ccc3cccc(N4CCC(N)CC4)c3n2)COC1 | 0.0469 µM (active)
7 | Cc1cnc(CNC(=O)c2c(=O)c3ccc(N4CCCN(C)CC4)nc3n3c2sc2ccccc23)cn1 | inactive
8 | CN1C(=O)C[C@H](C(=O)N[C@@H](Cc2cnc[nH]2)C(=O)N2CCC[C@@H]2C(N)=O)NC1=O | inactive
9 | COc1cccc(OC)c1-c1cc(C(=O)NC2(C(=O)O)C3CC4CC(C3)CC2C4)nn1-c1ccnc2cc(Cl)ccc12 (stereo not given) | inactive
10 | CCOC(=O)c1c(CSc2ccccc2)n(C)c2cc(Br)c(O)c(CN(C)C)c12 | inactive
11 | CC(C)C[C@@H](N)[C@H](O)C(=O)N[C@H](C(=O)N[C@H](C(=O)N[C@@H](CC(=O)O)C(=O)O)C(C)C)C(C)C | inactive
12 | C[C@]12C=CC(=O)C=C1CC[C@@H]1[C@@H]2[C@@H](O)C[C@@]2(C)[C@@H]1CC[C@]2(O)C(=O)CO | inactive
13 | O=C1CCCC(=O)C1C(=O)c1ccc(C(F)(F)F)cc1[N+](=O)[O-] | inactive
14 | O=C(NCCCCN1CCOCC1)c1cc2ccccc2o1 | inactive
15 | Cc1ccc(C(=O)N(CCCN)[C@@H](c2nc3cc(Cl)ccc3c(=O)n2Cc2ccccc2)C(C)C)cc1 | 0.0015 µM (active)
16 | O=C(c1ccc(F)c(F)c1Nc1ccc(I)cc1F)N1CC(O)([C@H]2CCCCN2)C1 | 18.7 µM (active)
17 | CN(C)CCN(C)C(=O)c1ccc(NC(=O)Nc2ccc(-c3nc(N4CCOCC4)c4ccn(CC(F)(F)F)c4n3)cc2)cc1 | 1.48 µM (active)
18 | CCC(=O)NCC[C@@H]1CCc2ccc3c(c21)CCO3 | inactive
19 | COc1cc(C=CC(=O)O)ccc1O | inactive
20 | Cc1ccc2c(c1)C(=O)[C@]1(O)CCN(c3ccccc3)C1=N2 | inactive

Row | SMILES | Potency
21 | CN[C@@H]1[C@@H](O)[C@@H](O[C@@H]2[C@@H](O)[C@H](O[C@H]3O[C@H](CN)[C@@H](O)[C@H](O)[C@@H]3O)[C@@H](N)C[C@@H]2NC(=O)[C@@H](O)CN)OC[C@]1(C)O | inactive
22 | Fc1ccc(CNc2ncnc3ccc(F)cc23)cc1 | 7.43 µM (active)
23 | O=C(CC12CC3CC(CC(C3)C1)C2)Nc1cccc2nc(NCCNCCO)ccc12 | 9.35 µM (active)
24 | Cc1ccccc1C(C(=O)NC1CCCCC1)N(C(=O)CNc1ccc(C#N)cc1)c1cccc(F)c1 (stereo not given) | inactive
25 | COC(=O)N1CCN(Cc2cccc(NC(=O)Nc3ccc(C)nc3)c2F)CC1 | inactive
26 | NC(=O)c1ncn([C@@H]2O[C@H](CO)[C@@H](O)[C@@H]2O)n1 | inactive
27 | NC(=O)c1ccc(N(C(N)=O)c2c(F)cccc2F)nc1-c1ccc(F)cc1F | 14.8 µM (active)
28 | CCNC(=O)[C@H]1O[C@@H](n2cnc3c(N)nc(NCCc4ccc(CCC(=O)O)cc4)nc32)[C@H](O)[C@H]1O | inactive
29 | CNC(=O)c1c(-c2ccc(F)cc2)oc2cc(N(CCO)S(C)(=O)=O)c(C3CC3)cc12 | 23.5 µM (active)
30 | Cc1nc2c([nH]1)CCN(C(=O)c1ccc(NC(=O)c3ccccc3-c3ccccc3)cc1)c1ccccc1-2 | inactive
31 | CCOC(=O)[C@H]1O[C@H]1C(=O)N[C@@H](CC(C)C)C(=O)NCCC(C)C | inactive
32 | CC[C@H](C)n1cc(C)c2c(C(=O)NCc3c(C)cc(C)[nH]c3=O)cc(-c3ccc(N4CCNCC4)nc3)cc21 | 11.8 µM (active)
33 | O=C(Nc1cccc2c(=O)cc(-c3nn[nH]n3)oc12)c1ccc(OCCCCc2ccccc2)cc1 | inactive
34 | CC[C@]1(O)C[C@H]2CN(CCC3=c4ccccc4=N[C]3[C@@](C(=O)OC)(c3cc4c(cc3OC)N(C)[C@H]3[C@@](O)(C(N)=O)[C@H](O)[C@]5(CC)C=CCN6CC[C@]43[C@@H]65)C2)C1 | 0.469 µM (active)
35 | CN1CCC(COc2cnc(-c3cccc(Cn4nc(-c5cccc(C#N)c5)ccc4=O)c3)nc2)CC1 | 23.5 µM (active)
36 | Cc1c(-c2cccc3c(CCCOc4cccc5ccccc45)c(C(=O)O)n(Cc4cccnc4)c23)c(COc2ccc(N3CCN([S+](=O)([O-])N(C)C)CC3)cc2)nn1C | 23.5 µM (active)
37 | CC1=C(C(=O)Nc2cc3cn[nH]c3cc2F)C(c2ccc(C(F)(F)F)cc2)CC(=O)N1 (stereo not given) | inactive
38 | N#CC(c1ccc(Cl)cc1)c1c(Cl)cc(-n2ncc(=O)[nH]c2=O)cc1Cl (stereo not given) | 9.35 µM (active)
39 | C[C@@H]1CCO[C@H]2Cn3cc(C(=O)NCc4ccc(F)cc4F)c(=O)c(O)c3C(=O)N12 | inactive
40 | Nc1ncnc2c1ncn2[C@@H]1O[C@H](CO)[C@@H](O)[C@@H]1O | 4.69 µM (active)
